Source: PubChem BioAssay AID631 (The Scripps Research Institute Molecular Screening Center, 2007)
The campaign covered roughly 200,000 compounds. About 810 (0.41%) were called active. For the sample, actives were picked, then their nearest neighbours and some compounds at random. Values without a mark were called inactive. Rule as the data show it: active = activation above about 19%; inactive = the rest.

Target: Peroxisome proliferator-activated receptor gamma (Homo sapiens) (UniProt P37231)
Assay: enhancers of SRC-1 binding to PPARgamma – biochemical, primary screen (AID 631);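 also: 0% = DMSO and 100% = reference agonist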
Conditions: PPARgamma-SRC-1 coactivator recruitment biochemical assay; at 8 µM; hits give high values

Sequence of Peroxisome proliferator-activated receptor gamma (Homo sapiens) (P37231 whole entry, looked up): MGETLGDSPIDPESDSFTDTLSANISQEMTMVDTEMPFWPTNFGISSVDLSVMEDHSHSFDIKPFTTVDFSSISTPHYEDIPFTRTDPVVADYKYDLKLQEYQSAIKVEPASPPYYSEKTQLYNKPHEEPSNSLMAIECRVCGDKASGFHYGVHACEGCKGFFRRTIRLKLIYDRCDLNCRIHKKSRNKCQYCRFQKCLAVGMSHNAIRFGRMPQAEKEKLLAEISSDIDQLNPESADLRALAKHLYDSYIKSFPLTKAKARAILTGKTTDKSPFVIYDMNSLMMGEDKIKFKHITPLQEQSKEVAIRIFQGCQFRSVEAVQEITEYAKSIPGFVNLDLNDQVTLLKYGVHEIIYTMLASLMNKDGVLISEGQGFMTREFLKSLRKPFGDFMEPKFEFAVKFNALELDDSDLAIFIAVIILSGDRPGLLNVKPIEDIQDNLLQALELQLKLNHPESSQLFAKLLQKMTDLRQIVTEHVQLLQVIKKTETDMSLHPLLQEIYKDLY

| Compound | activation |
| --- | --- |
| Cc1nn(CC(=O)NCc2ccccn2)c(C)c1[N+](=O)[O-] | 5.4% |
| COc1ccc(OC)c(C(=O)CSc2nnc(-c3cccs3)o2)c1 | 11.4% |
| COc1ccc2c(c1)CCc1cn3ncc(C#N)c3nc1-2 | 2.5% |
| O=C(O)Cc1sc(-c2ccc(C(=O)O)cc2)nc1-c1ccccc1 | 12.4% |
| Cc1cc(NC(=O)CSc2nnc(Nc3ccccc3F)s2)no1 | -0.2% |
| O=C(O)C1C2CC2CN1C(=O)c1ccc(Cl)cc1Cl (centres undefined) | 4.2% |
| COc1cc(NC(=O)COC(=O)c2cnc(C)cn2)c(C)cc1[N+](=O)[O-] | -1% |
| Cc1ccc2c(c1)C1CN(C)CCC1N2C(=O)c1ccccc1NS(=O)(=O)c1ccc(F)cc1C (centres undefined) | 1.7% |
| COC(=O)c1cc(OC)ccc1-c1ccc(OC)cc1 | 9.8% |
| O=C(Nc1ccccc1Cl)c1ccccc1S(=O)(=O)c1ccccc1[N+](=O)[O-] | 2.9% |
| Cc1ccc(OCC(=O)Nc2ccc(-c3nc4ncccc4o3)cc2)cc1 | 19.5% (active) |
| COc1ccc(NS(=O)(=O)c2ccc(O)c(C(=O)OCC(=O)NC3CCCCC3)c2)cc1 | 4.7% |
| COC(=O)C[n+]1cccc2ccccc21 | 4.1% |
| Nc1ccc(Nc2ccccc2)cc1 | 20.9% (active) |
| Cn1c(-c2sc3cc(C(F)(F)F)cnc3c2-c2ccccc2)n[nH]c1=S | 36.3% (active) |
| C/C(=N\NC(=O)OC(C)(C)C)c1ccc[nH]1 | -0.7% |
| COc1cc(C(=O)NCc2nnc(SCC(=O)Nc3nc4ccc(C)cc4s3)o2)cc(OC)c1OC | 4.6% |
| COc1ccc(C(=O)OCC(=O)NCC2CCCO2)cc1[N+](=O)[O-] (centres undefined) | 15% |
| C=CCn1cc(-c2cccc(C(F)(F)F)c2)cc(C#N)c1=O | 5.6% |
| COc1ccc(C2c3[nH]c4ccccc4c3CCN2CCCn2cccn2)cc1C (centres undefined) | -5% |
| Cc1ccccc1-c1n[nH]c(=S)n1/N=C/c1ccc(-c2ccccc2Br)o1 | 32.5% (active) |
| Cc1cc(Nc2ccccc2)n(C(=O)c2ccc(N)cc2)n1 | 3.5% |
| Cc1ccc(C(=O)Nc2nnc(-c3cccs3)s2)cc1C | 21.8% (active) |
| COc1cccc2c1CCC(NC(C)=O)C2=O (centres undefined) | 0.5% |
| Cc1cc(N2C(=O)C(=O)/C(=C(/O)c3ccc(Cl)cc3)C2c2cccc(Br)c2)no1 (centres undefined) | 20.6% (active) |

| Compound | activation |
| --- | --- |
| O=C(O)c1ccc(N/N=C/c2ccc3ncccc3c2)cc1 | 7.5% |
| CCOP(=O)(OCC)C(Nc1ccc([N+](=O)[O-])cc1)c1ccc(Cl)cc1 (centres undefined) | -6.5% |
| Cn1c(CO)cnc1SCc1ccccc1 | 6.4% |
| CC(C)NC(=O)CSc1ccccc1C(=O)NCc1ccc2c(c1)OCO2 | -1.4% |
| CCOc1ccc(N(CC(=O)NCCc2ccc(OC)cc2)S(C)(=O)=O)cc1 | 0.5% |
| CCCN1CNC(=S)N(CCc2ccccc2)C1 | 4% |
| COc1cccc(C2SCC(=O)N2c2cccc(C)c2)c1OC (centres undefined) | 2.3% |
| Cn1c(=O)cc(SCC(=O)N2CCCC2)c2cc(Cl)ccc21 | 53.4% (active) |
| CCCOc1ccc(N/C=C/C(=O)C(C)(C)C)cc1 | 2.3% |
| Cc1cccc(NC(=S)N2CCC(O)CC2)c1C | 1.3% |
| Cc1nc(-c2ccccc2)sc1-c1nc(-c2ccccc2)ncc1S(=O)(=O)c1ccccc1 | 19.3% (active) |
| Cc1ccc(OCC(=O)OC(C)CN(C)Cc2ccccc2)cc1 (centres undefined) | 5% |
| CNC(=S)Nc1ccc([N+](=O)[O-])cc1 | 7.4% |
| Cc1cccc(NC(=O)c2ccc3nsnc3c2)c1C | 4.5% |
| COc1ccc(-n2c(C)cc(C(=O)COC(=O)c3cc(OC)c(OC)cc3NC(=O)c3cccs3)c2C)cc1 | 8.5% |
| O=C(Cc1ccccc1Cl)N1CCN(c2ccccn2)CC1 | -1% |
| Cc1ccc2nc(-c3cccc(Br)c3)cc(C(=O)Nn3cnnc3)c2c1 | -0.9% |
| Cc1ccc(/C=N/NC(=O)COc2ccccc2-c2ccccc2)cc1 | 2.1% |
| C=CCNC(=O)CSc1nc2sc(C)c(C)c2c(=O)[nH]1 | 1.1% |
| COc1cccc(CNC(=O)CCC2CCCN(C(=O)c3ccoc3C)C2)c1 (centres undefined) | 11.7% |
| Cc1cccc(NC(=O)c2cc([N+](=O)[O-])ccc2N2CCN(C)CC2)c1 | 10.3% |
| COc1ccc(Cl)cc1C(=O)NCc1cn(C)nc1C | 0.6% |
| CCOc1cccc(C(=O)Nc2nnc(-c3cccs3)s2)c1 | 41.8% (active) |
| CCOc1cnc(-c2c(-c3ccccc3Cl)noc2C)o1 | 9.5% |
| COc1ccc(-c2ccc(CNCCCN3CCOCC3)o2)cc1Cl | 10.2% |

| Compound | activation |
| --- | --- |
| CCn1c(SCC(=O)Nc2cccc(F)c2)nnc1-c1cc2cc(Br)ccc2o1 | 24.4% (active) |
| CC1(C)CN(c2ccc(-c3ccnc4ncnn34)cc2)C1=O | -2.6% |
| Cc1cc(-c2ccc(/C=N/n3cnnc3)o2)c([N+](=O)[O-])cc1C | -9.4% |
| CC(C)(C)CC(=O)Nc1nnc(SCC(=O)NCc2cccs2)s1 | 10.6% |
| Cc1nnc(SCCCCSc2nnc(C)c(=O)[nH]2)[nH]c1=O | 4.2% |
| Cc1cc(C)c2cc(CN(Cc3cccs3)Cc3nnnn3CC3CCCO3)c(=O)[nH]c2c1 (centres undefined) | 23.5% (active) |
| COCCCNC(=S)NNC(=O)C(O)(c1ccccc1)c1ccccc1 | -2.3% |
| O=C(Cc1ccccc1)NNS(=O)(=O)c1ccc([N+](=O)[O-])cc1 | 0.6% |
| Clc1ccc(N/N=C/c2cccs2)nn1 | 4.4% |
| COc1cc(C2CC(=O)N3CN(Cc4ccccc4)CSC3=C2C#N)ccc1OCc1ccccc1 (centres undefined) | 19% (active) |
| COc1ccc(-c2ccc(CCC(=O)O)n2NC(=O)c2ccc(C(C)(C)C)cc2)cc1 | 4.4% |
| CCCn1c(=S)[nH]c2ccc(C(F)(F)F)cc21 | 7.7% |
| COC(=O)c1ccc(S(=O)(=O)c2ccc(C(=O)OC)s2)s1 | 26.8% (active) |
| Cc1cc(NC(=O)COC(=O)COc2ccc(Cl)cc2C)c([N+](=O)[O-])cc1C | -2.9% |
| Cc1ccc(Nc2ccccc2N)cc1 | 7.5% |
| CCC(C)(C)NC(=O)C(c1ccccn1)N(C(=O)c1csnn1)c1ccccc1 (centres undefined) | 3.1% |
| CN(C)/C(=N\OC(=O)c1ccccc1)c1nonc1N | 2.5% |
| COCC1CCCN(Cc2nc(-c3ccc4c(c3)OCO4)no2)C1 (centres undefined) | 10.9% |
| CCCOc1ccc(C2C(C(=O)c3ccc(C)o3)=C(O)C(=O)N2CCCn2ccnc2)cc1 (centres undefined) | 25.1% (active) |
| CCOc1cc(C2C(C(=O)OC(C)C)=C(C)NC3=C2C(=O)CCC3)cc([N+](=O)[O-])c1O (centres undefined) | -1% |
| C=CCN(CC=C)CCOc1ccccc1[N+](=O)[O-] | 2.5% |
| CCCCn1c(=O)c(C(C)=O)c(O)c2ccccc21 | 0.5% |
| CC(Sc1nncn1C)C(=O)Nc1cc(C(F)(F)F)ccc1N1CCOCC1 (centres undefined) | -2.1% |
| Cc1ccc(C(=O)Oc2coc(CSc3nnc(NC(=O)c4cccs4)s3)cc2=O)cc1C | -0.6% |
| CC(C)CC(CC(C)C)=NNC(=O)c1ccc(CSc2nncn2C)cc1 | 9.8% |

| Compound | activation |
| --- | --- |
| CC(=O)Nc1ccc(OCC(=O)NCc2ccc(C)cc2)cc1 | -5.7% |
| Cn1c(SCC(=O)Nc2ccc(Br)cc2F)nnc1-c1ccco1 | 0.1% |
| Cc1nc(-c2ccccc2)sc1C(=O)/C=C/c1ccccc1 | -1.9% |
| Cc1cccc(OCc2nnc(SCC(=O)N3CCN(C(=O)c4ccco4)CC3)n2C)c1C | 5.6% |
| Cc1cc2cc(CN(Cc3cccs3)Cc3nnnn3CC3CCCO3)c(=O)[nH]c2cc1C (centres undefined) | -4.1% |
| COc1ccc2c(Cl)c(-c3nnco3)sc2c1 | 24.2% (active) |
| COc1ccc(NS(=O)(=O)c2cc(NC(=O)CC(=O)c3ccc([N+](=O)[O-])cc3)ccc2C)cc1 | 2.2% |
| CCc1nc2ccccc2c(C(=O)OC2CCCCC2=O)c1C (centres undefined) | 12.2% |
| CN(CCc1cnn(C)c1)Cc1cn(C)nc1-c1ccccc1F | -5.8% |
| O=C(COc1cccc2ccccc12)Nc1cc(S(=O)(=O)N2CCOCC2)ccc1N1CCOCC1 | 5.6% |
| COc1ccccc1C1/C(=C(/O)c2ccc(C)cc2)C(=O)C(=O)N1Cc1ccco1 (centres undefined) | 10.8% |
| CC(=O)Nc1ccc(CN2CCN(Cc3ccc(F)c(F)c3)C(CCO)C2)cc1 (centres undefined) | 3.4% |
| CCCc1nnc(NC(=O)c2cccs2)s1 | -1.6% |
| COc1cccc(NC(=S)NCc2ccco2)c1 | -2.7% |
| Cc1cc(C)c2c(c1)cc(C)c1nnc(SCC(=O)Nc3cc(C)on3)n12 | 22.2% (active) |
| COc1ccc(C(=O)C[n+]2ccc(C)cc2)cc1 | 0.2% |
| COc1ccc(OC)c(-c2csc(NC(=O)C3=NNC(=O)CC3)n2)c1 | -3.7% |
| COc1ccccc1CC(NC(C)=O)C(=O)NC1CCN(C(=O)Nc2ccccc2Cl)CC1 (centres undefined) | 5.1% |
| Cc1ccc(-c2cc(C(=O)NCc3cn(C)nc3C)c3cc(Br)ccc3n2)cc1 | 22.7% (active) |
| COC(=O)c1c(C)[nH]c(C)c1-c1ccc([N+](=O)[O-])cc1 | -0.7% |
| CC(C)N(C(=O)Cn1cc(SCC(=O)N2CCCC2)c2ccccc21)C(C)C | 5.8% |
| COc1cccc(CNC(=O)Cc2csc(Nc3nc(=S)[nH]c4ccccc34)n2)c1 | -3.6% |
| Cc1ccccc1-c1n[nH]c(=S)n1C | 3.3% |
| Cc1nn2cc(-c3ccc(Cl)cc3)cnc2c1Br | 9.4% |
